This note sets out measurements from PubChem BioAssay AID686979 (National Center for Advancing Translational Sciences (NCATS), 2013).

The campaign covered roughly 420,000 compounds. About 50,000 (12%) were called active. Another 26% or so got no clear call; they are omitted. Many of the other results were omitted from the sample, so actives are more common in it than they were. A number with no mark means an inactive call. Calls come from the whole dose curve; as a rule, active = well fitted inhibition curve with a large enough effect; inconclusive = small, poorly fitted or top-dose-only effect; inactive = flat fitted curve, though single readings scatter.
% is set by controls: 0 for no effect and ±100 for the full control effect; potency is the fitted concentration of half-maximal effect.

A short description of this assay: qHTS for Inhibitors of human tyrosyl-DNA phosphodiesterase 1 (TDP1): qHTS in cells in presence of CPT. Note: nearly all actives have a fitted effect of over 55% in size. Particulars: chicken DT40 Tdp1-/-;hTDP1 cells + 20 nM CPT, ATP luminescence, 48 h; series mostly up to 46.2 µM; activity change, negative = growth inhibition: at the top concentration. Summed up: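 Chicken DT40 Tdp1-/- cells complemented with human TDP1, 400 cells/well, exposed to compounds plus 20 nM camptothecin for at least 48 h at 37 C; viability read as ATP content by CellTiter-Glo luminescence.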
On the technique in general: In qHTS, concentration-response curves come from the screen itself.
`Cc1ccc(NC(=O)c2cccnc2C(=O)Nc2ccc(C)cc2)cc1`: the “activity change, negative = growth inhibition” value was -2.57%.
With `CCCCCn1c(=O)[nH]c2cc(C(=O)Nc3ccc(F)cc3)ccc2c1=O`, the Potency is 20.6 µM (active).
On to `CC1CN(CC(=O)NC(C)c2ccccc2)CC(C)O1` (configuration not stated), for which the “activity change, negative = growth inhibition” value was 1.9%.
Same read-out and setting: under `N#Cc1c(-c2ccccc2)c(-c2ccccc2)n[nH]c1=O` stands -27.2%.
As for `CC(C)(C)CC(=O)Nc1nc(C(N)Cc2ccc(C(F)(F)F)cc2)cs1` (configuration not stated), the Potency is 23.1 µM (active).
On to `O=C(c1ccc(F)cc1)C1CCN(Cc2cn[nH]c2-c2ccccc2)CC1`, for which the “activity change, negative = growth inhibition” value was -2.03%.
Turning to `CCc1cccc(NC(=O)COC(=O)C2CCN(c3ccc(C(F)(F)F)cn3)CC2)c1`, the “activity change, negative = growth inhibition” value is 0.109%.
In the case of `CCOC(=O)c1cc(NC(=O)c2cccnc2)cc(C(=O)OCC)c1`, the “activity change, negative = growth inhibition” value was -8.88%.
In the case of `COc1ccccc1S(=O)(=O)NCc1ccc(C(=O)N(C)Cc2ccc(F)cc2)cc1`, the Potency is 20.6 µM (active).
With `NC(=O)CN1CCCC1c1ccc2c(c1)OCCO2` (configuration not stated), the “activity change, negative = growth inhibition” value is -5.42%.
Regarding `COc1ccc(NC(=O)C(Br)C(C)C)cc1` (configuration not stated), the “activity change, negative = growth inhibition” value was 1.83%.
On the same count and under the same terms, next, `COc1ccccc1OCc1ccc(C(=O)N2CCN(C)CC2)o1`: 7.63%.
Turning to `Cc1cc(C)c(NC(=O)CN2CCOCCOCCOCCOCC2)c(C)c1`, the “activity change, negative = growth inhibition” value is 4.44%.
Regarding `COc1cccc(OCCCN2CCCCCC2)c1`, the “activity change, negative = growth inhibition” value is 7.79%.
The same measure, in the same setting: next, `CCOC(=O)N1CCN(S(=O)(=O)c2ccc3c(c2)C(C)C(=O)N3)CC1` (configuration not stated): 4.3%.
`CCOC(=O)C1CCN(c2ncnc3c2c(-c2ccccc2)cn3-c2cccc(C)c2)CC1`: the Potency is 18.4 µM (active).
`Cc1ccc(CNC(=O)CCC(=O)N2Cc3ccccc3Oc3ncccc32)cc1`: the “activity change, negative = growth inhibition” value is -16.5%.
In the case of `COc1cccc(N(CC(=O)N2CCc3ccccc3C2)S(C)(=O)=O)c1`, the “activity change, negative = growth inhibition” value was -6.48%.
On the same count and under the same terms, next, `CCOC(CNC(=O)C(=O)NCC(c1ccco1)N1CCN(c2ccc(OC)cc2)CC1)OCC` (configuration not stated): -12.4%.
As for `CC(C)CC(CO)N1CCN(C(=O)c2ccc(Cl)cc2Cl)CCC1=O` (configuration not stated), the “activity change, negative = growth inhibition” value is -15.8%.
Take `CCc1cc2c(N3CCN(c4nnc(CC)s4)CC3)ncnc2s1`: the Potency was 10.3 µM (active).
Take `COc1ccc(C(=O)NC2CC2)cc1OC1CCN(Cc2cnn(C)c2)CC1`: the “activity change, negative = growth inhibition” value was -4.23%.
Turning to `COCc1cccc(-c2csc(C(O)c3ccc(F)cc3)n2)c1` (configuration not stated), the Potency was 16.4 µM (active).
For the compound `O=C(CCN1C(=O)c2ccccc2C1=O)NNC(=O)c1ccc(Cl)cc1Cl`, the “activity change, negative = growth inhibition” value was -13.6%.
Still for that read-out and setting: next, `Cc1ccc(/C=C2\SC(=S)N(CCC(=O)Nc3ccc(O)cc3)C2=O)cc1`: 12%; `CN(C)CCCOc1ccc(-c2ccc3nccn3c2)cn1`: 11.3%; `O=C(O)c1ccccc1C(=O)Nc1nc(-c2ccccc2)cs1`: 1.16%.
For the compound `CC(=O)Cn1cnc2c(cnn2-c2ccccc2)c1=O`, the “activity change, negative = growth inhibition” value is 6.92%.
For `O=C(COC(=O)c1cccnc1Cl)NC12CC3CC(CC(C3)C1)C2`, the “activity change, negative = growth inhibition” value was -1.45%.
On to `Cc1ccc2c(=O)cc(C(=O)Nc3sc4c(c3C(=O)NCc3cccnc3)CCCC4)oc2c1`, for which the “activity change, negative = growth inhibition” value was 3%.
Consider `COc1ccc(-n2nc(C(=O)NCC(=O)N3CCC(C(N)=O)CC3)c3ccccc3c2=O)cc1OC`, for which the “activity change, negative = growth inhibition” value was -4.29%.
Regarding `CCCCn1c(N)c(N2CCOCC2)c(=O)n(CC(=O)NCCc2ccccc2)c1=O`, the “activity change, negative = growth inhibition” value is 16.5%.
Turning to `CC/C(=N\NC(=O)c1c(C)nc2ccccn12)c1ccc(Cl)cc1`, the “activity change, negative = growth inhibition” value is -18.7%.
Regarding `CCC(C)(C)NC(=O)C(c1ccc(O)cc1)N(Cc1ccco1)C(=O)CCC(=O)Nc1ccccn1` (configuration not stated), the “activity change, negative = growth inhibition” value is -11.3%.
On to `CCOC(=O)C1=CCC2C(=O)N(Cc3ccccc3)C(=O)C12` (configuration not stated), for which the “activity change, negative = growth inhibition” value was -14.7%.
Turning to `Cc1ccc(-n2c(C)nnc2SCC(=O)NC2CC2)cc1`, the “activity change, negative = growth inhibition” value was -4.64%.
Consider `COCCn1nnnc1C(c1cc2ccc(OC)cc2[nH]c1=O)N1CCc2ccccc2C1` (configuration not stated), for which the “activity change, negative = growth inhibition” value is -27.8%.
Turning to `O=C(Nc1ccc2c(c1)OCCO2)C1c2ccccc2OCC(=O)N1Cc1ccccn1` (configuration not stated), the “activity change, negative = growth inhibition” value is 2.14%.
Same read-out and setting: next, `Cc1ccc(S(=O)(=O)NCCC(=O)NCc2ccc(Cl)cc2)cc1C`: -13.5%.
Take `Cc1ccc2cccc(NC(=O)C(C)Oc3ccc(C)c(C)c3)c2n1` (configuration not stated): the Potency was 20.6 µM (active).
For the compound `CCN(C(=O)CSc1nnc(-c2ccc(OC(F)F)cc2)n1N)C1CCS(=O)(=O)C1` (configuration not stated), the “activity change, negative = growth inhibition” value is -1.93%.
Regarding `COc1ccccc1-c1nc(N2CCN(C)CC2)c2ccccc2n1`, the “activity change, negative = growth inhibition” value was 7.98%.
Take `COC(=O)c1scc(-c2ccc(C)cc2)c1S(=O)(=O)Nc1cc(Cl)c(OC)cc1OC`: the Potency was 13 µM (active).
Regarding `COc1ccc(Nc2nnc(C)c3ccccc23)cc1`, the “activity change, negative = growth inhibition” value is 2.95%.
As to `CC(C)C(NS(=O)(=O)c1cccs1)C(=O)Nc1nc(C(C)(C)C)cs1` (configuration not stated), the Potency was 16.4 µM (active).
For `CCOC(=O)C1CCN(C(=O)CN2C(=O)NC(C)(c3ccc4cc(OC)ccc4c3)C2=O)CC1` (configuration not stated), the Potency is 18.4 µM (active).
`CC(C)Oc1ccc(CN2CCC(n3nccc3NC(=O)c3cccnc3)CC2)cc1`: the “activity change, negative = growth inhibition” value is -19.1%.
On to `COc1ccc(S(=O)(=O)N(CC(=O)N/N=C/c2ccc(C(=O)O)cc2)Cc2ccccc2)cc1OC`, for which the “activity change, negative = growth inhibition” value is -0.989%.
As to `CSc1ccccc1NC(=O)c1ccc2c(c1)CCN2S(C)(=O)=O`, the “activity change, negative = growth inhibition” value is 0.0239%.
As to `O=C(COc1ccc([N+](=O)[O-])cc1Cl)Nc1ccc2[nH]c(=O)[nH]c2c1`, the “activity change, negative = growth inhibition” value was -23%.
Regarding `CC1(c2ccccc2)NC(=O)N(CC(=O)Nc2cc(Cl)ccc2N2CCOCC2)C1=O` (configuration not stated), the “activity change, negative = growth inhibition” value was -0.724%.
Consider `CCOC(=O)/C(=C\c1ccc([N+](=O)[O-])cc1)C(=O)c1cc(C(C)=O)c(Nc2ccccc2)s1`, for which the Potency is 0.58 µM (active).
